Measured values published in the supplement of paper PMC10849652.
The full data set covers some 8,800 targets. This sample favours those with a hit. About 0.5% of all pairs of compound and target were hits. Values without a mark were called inactive.

Legend:
Assay in all cases: log2 fold change, soluble protein after heating vs DMSO (PISA); higher = thermal stabilisation; K562 lysate, 10 uM; active = over 0.2 and 3.5 SD of the protein, either way, in both replicates (recomputed)
ibrutinib = compound: C=CC(=O)N1CCC[C@@H](n2nc(-c3ccc(Oc4ccccc4)cc3)c3c(N)ncnc32)C1 [ibrutinib]
Summary of the method: (§1)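 Values give the log-two fold change in thermal stability against solvent controls, from duplicates. Crude K562 extract at 1 mg/mL protein, made by dounce homogenisation in PBS pH 7.4 with 1 mM MgCl2, was treated with 10 μM compound for 30 min. After 3 min heating across 48°C-58°C, aliquots were pooled, adjusted to 0.5% NP-40 at 4°C and centrifuged at 21,000xg for 90 min. The supernatant was measured by TMTpro 16plex LC-MS/MS with channel sums equalised.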

[1] = compound: CC(=O)c1cnc2ccc(-c3cc(Cl)c(O)c(Cl)c3)nc2c1N[C@H]1CC[C@H](CN(C)C)CC1
Summary of the method: as §1

ralimetinib = compound: CC(C)(C)Cn1c(N)nc2ccc(-c3[nH]c(C(C)(C)C)nc3-c3ccc(F)cc3)nc21 [ralimetinib]
Summary of the method: as §1

[2] = compound: CC(C)(O)CC(=O)NCCn1ccc2ncnc(Nc3ccc(Oc4cccc(C(F)(F)F)c4)c(Cl)c3)c21
Summary of the method: as §1

[3] = compound: CC(C)C1=C2N=C(C=C(N2N=C1)NCC3=CC=CC=C3)NCCCCCCN
Summary of the method: as §1

[4] = compound: CC1=C(C(CC(=O)N1)C2=CC=C(C=C2)C(F)(F)F)C(=O)NC3=C(C=C4C(=C3)C=NN4)F
Summary of the method: as §1

[5] = compound: CC1=C(C2=C(C=C1)C(=O)C3=CC=CC=C3N2CCCN)C
Summary of the method: as §1

[6] = compound: CC1=C(C=C(C=C1)NC(=O)C2=CC(=CC=C2)C(C)(C)C#N)NC3=CC4=C(C=C3)N=CN(C4=O)C
Summary of the method: as §1

[7] = compound: CC1=C(C=C(C=C1)NC(=O)C2=CC(=CC=C2)N(C)C)NC(=O)C3=CC=C(C=C3)O
Summary of the method: as §1

[8] = compound: CC1=CC=C(C=C1)SC2=C3C=C(SC3=CN=C2)C(=O)N
Summary of the method: as §1

vemurafenib = compound: CCCS(=O)(=O)Nc1ccc(F)c(C(=O)c2c[nH]c3ncc(-c4ccc(Cl)cc4)cc23)c1F [vemurafenib]
Summary of the method: as §1

[9] = compound: CCCS(=O)(=O)Nc1ccc(F)c(C(=O)c2c[nH]c3ncc(Cl)cc23)c1F
Summary of the method: as §1

barasertib = compound: CCN(CCCOc1ccc2c(Nc3cc(CC(=O)Nc4cccc(F)c4)[nH]n3)ncnc2c1)CCOP(=O)(O)O [barasertib]
Summary of the method: as §1

[10] = compound: CC[C@@H]1C(=O)N(C)c2cnc(Nc3ccc(C(=O)NC4CCN(C)CC4)cc3OC)nc2N1C1CCCC1
Summary of the method: as §1

volasertib = compound: CC[C@@H]1C(=O)N(C)c2cnc(Nc3ccc(C(=O)N[C@H]4CC[C@H](N5CCN(CC6CC6)CC5)CC4)cc3OC)nc2N1C(C)C [volasertib]
Summary of the method: as §1

[11] = compound: CCn1c(C(=O)N(C2CC2)C2CC2)cc2c3c(ncn3C)c(Nc3cc(C)n(C)n3)nc21
Summary of the method: as §1

[12] = compound: CCn1cc(-c2ccnc3[nH]c(-c4cccc(CN(C)C)c4)cc23)c(-c2ccc(NC(=O)N(C)C)cc2)n1
Summary of the method: as §1

[13] = compound: CN1CCC(CNc2ccc3ncc(-c4cccc(OC(F)(F)F)c4)n3n2)CC1
Summary of the method: as §1

saracatinib = compound: CN1CCN(CCOc2cc(OC3CCOCC3)c3c(Nc4c(Cl)ccc5c4OCO5)ncnc3c2)CC1 [saracatinib]
Summary of the method: as §1

sotrastaurin = compound: CN1CCN(c2nc(C3=C(c4c[nH]c5ccccc45)C(=O)NC3=O)c3ccccc3n2)CC1 [sotrastaurin]
Summary of the method: as §1

UniProt O00161, sequence (O00161 whole entry, looked up): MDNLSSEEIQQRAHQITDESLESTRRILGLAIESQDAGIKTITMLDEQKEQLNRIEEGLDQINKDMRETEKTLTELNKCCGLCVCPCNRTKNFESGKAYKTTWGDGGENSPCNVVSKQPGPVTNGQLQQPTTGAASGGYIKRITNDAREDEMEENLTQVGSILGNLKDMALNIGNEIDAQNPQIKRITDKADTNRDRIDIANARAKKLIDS
UniProt Q7L8J4, sequence (Q7L8J4 whole entry, looked up): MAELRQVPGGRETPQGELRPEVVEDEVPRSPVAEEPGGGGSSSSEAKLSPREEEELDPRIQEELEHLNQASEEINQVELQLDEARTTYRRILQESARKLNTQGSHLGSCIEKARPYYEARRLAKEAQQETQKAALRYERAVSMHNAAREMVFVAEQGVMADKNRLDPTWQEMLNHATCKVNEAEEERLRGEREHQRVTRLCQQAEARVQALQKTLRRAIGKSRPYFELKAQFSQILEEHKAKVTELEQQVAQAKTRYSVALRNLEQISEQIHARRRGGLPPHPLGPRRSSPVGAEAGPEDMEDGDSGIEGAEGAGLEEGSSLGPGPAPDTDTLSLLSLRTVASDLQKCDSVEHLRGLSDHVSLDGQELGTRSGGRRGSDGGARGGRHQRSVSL
UniProt Q8NDV3, sequence (Q8NDV3 whole entry, looked up): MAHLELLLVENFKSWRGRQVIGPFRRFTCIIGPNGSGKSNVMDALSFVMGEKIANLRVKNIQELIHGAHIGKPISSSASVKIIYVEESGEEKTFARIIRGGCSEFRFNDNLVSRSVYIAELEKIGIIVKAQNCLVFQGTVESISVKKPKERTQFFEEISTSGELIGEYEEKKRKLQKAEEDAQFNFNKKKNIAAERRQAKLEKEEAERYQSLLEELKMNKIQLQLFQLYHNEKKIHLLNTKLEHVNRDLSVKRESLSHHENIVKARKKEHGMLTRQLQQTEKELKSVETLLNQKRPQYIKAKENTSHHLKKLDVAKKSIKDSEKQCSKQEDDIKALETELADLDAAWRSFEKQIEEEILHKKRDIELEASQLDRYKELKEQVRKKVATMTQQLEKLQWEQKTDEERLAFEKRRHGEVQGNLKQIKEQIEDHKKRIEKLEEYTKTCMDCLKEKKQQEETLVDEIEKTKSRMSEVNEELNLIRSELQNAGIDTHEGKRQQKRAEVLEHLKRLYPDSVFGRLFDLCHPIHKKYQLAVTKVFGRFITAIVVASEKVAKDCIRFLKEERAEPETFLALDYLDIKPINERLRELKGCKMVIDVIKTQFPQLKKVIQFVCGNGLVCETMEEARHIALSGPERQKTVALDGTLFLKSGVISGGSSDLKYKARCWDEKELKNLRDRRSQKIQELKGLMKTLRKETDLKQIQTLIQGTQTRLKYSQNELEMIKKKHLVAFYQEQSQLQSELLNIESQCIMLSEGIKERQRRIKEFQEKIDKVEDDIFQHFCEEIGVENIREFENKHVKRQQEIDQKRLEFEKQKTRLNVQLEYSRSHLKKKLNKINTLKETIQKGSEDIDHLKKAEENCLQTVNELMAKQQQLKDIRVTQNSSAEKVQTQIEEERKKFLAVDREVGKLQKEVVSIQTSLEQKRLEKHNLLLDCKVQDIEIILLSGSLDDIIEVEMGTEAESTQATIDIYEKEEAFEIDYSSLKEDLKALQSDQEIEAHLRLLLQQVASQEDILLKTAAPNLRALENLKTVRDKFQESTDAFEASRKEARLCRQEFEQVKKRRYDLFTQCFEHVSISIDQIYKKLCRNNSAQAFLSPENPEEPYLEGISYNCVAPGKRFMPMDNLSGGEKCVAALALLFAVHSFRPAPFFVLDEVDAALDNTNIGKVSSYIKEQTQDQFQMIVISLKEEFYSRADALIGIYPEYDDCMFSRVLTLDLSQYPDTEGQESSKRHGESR
UniProt Q9NP77, sequence (Q9NP77 whole entry, looked up): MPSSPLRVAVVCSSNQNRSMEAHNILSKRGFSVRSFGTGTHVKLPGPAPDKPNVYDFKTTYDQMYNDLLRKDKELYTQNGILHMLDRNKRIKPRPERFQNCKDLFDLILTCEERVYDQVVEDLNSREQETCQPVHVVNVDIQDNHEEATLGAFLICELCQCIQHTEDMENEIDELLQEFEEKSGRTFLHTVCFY
UniProt Q8IVJ1, sequence (Q8IVJ1 whole entry, looked up): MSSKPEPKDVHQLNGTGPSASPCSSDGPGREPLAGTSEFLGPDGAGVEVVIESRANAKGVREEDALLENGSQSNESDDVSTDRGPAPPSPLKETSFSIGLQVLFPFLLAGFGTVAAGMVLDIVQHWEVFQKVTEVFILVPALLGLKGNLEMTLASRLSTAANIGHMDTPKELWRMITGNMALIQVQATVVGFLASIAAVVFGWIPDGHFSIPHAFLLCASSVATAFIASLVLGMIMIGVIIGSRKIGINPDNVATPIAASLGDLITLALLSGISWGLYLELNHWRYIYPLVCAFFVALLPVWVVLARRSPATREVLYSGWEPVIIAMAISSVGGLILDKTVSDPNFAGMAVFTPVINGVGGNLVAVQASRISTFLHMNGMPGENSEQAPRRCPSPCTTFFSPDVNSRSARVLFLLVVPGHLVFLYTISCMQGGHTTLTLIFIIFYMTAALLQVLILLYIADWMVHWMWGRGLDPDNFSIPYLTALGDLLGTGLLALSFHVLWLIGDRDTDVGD
UniProt O95793, sequence (O95793 whole entry, looked up): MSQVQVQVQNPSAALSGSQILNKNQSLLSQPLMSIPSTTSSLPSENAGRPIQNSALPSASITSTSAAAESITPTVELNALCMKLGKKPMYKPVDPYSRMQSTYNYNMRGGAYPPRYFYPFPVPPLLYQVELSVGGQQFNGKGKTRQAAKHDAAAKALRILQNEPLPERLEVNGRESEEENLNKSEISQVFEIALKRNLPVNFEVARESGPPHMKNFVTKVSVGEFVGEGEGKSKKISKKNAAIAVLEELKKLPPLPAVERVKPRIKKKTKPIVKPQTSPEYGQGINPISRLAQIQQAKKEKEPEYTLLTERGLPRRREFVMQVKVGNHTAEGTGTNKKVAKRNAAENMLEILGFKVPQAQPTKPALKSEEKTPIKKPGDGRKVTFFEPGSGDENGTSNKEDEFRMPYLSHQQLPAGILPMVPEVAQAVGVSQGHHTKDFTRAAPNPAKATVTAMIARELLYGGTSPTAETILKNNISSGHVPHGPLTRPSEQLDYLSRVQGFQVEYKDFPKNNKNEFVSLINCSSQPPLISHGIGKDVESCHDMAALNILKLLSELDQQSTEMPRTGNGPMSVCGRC
UniProt Q9UQE7, sequence (Q9UQE7 whole entry, looked up): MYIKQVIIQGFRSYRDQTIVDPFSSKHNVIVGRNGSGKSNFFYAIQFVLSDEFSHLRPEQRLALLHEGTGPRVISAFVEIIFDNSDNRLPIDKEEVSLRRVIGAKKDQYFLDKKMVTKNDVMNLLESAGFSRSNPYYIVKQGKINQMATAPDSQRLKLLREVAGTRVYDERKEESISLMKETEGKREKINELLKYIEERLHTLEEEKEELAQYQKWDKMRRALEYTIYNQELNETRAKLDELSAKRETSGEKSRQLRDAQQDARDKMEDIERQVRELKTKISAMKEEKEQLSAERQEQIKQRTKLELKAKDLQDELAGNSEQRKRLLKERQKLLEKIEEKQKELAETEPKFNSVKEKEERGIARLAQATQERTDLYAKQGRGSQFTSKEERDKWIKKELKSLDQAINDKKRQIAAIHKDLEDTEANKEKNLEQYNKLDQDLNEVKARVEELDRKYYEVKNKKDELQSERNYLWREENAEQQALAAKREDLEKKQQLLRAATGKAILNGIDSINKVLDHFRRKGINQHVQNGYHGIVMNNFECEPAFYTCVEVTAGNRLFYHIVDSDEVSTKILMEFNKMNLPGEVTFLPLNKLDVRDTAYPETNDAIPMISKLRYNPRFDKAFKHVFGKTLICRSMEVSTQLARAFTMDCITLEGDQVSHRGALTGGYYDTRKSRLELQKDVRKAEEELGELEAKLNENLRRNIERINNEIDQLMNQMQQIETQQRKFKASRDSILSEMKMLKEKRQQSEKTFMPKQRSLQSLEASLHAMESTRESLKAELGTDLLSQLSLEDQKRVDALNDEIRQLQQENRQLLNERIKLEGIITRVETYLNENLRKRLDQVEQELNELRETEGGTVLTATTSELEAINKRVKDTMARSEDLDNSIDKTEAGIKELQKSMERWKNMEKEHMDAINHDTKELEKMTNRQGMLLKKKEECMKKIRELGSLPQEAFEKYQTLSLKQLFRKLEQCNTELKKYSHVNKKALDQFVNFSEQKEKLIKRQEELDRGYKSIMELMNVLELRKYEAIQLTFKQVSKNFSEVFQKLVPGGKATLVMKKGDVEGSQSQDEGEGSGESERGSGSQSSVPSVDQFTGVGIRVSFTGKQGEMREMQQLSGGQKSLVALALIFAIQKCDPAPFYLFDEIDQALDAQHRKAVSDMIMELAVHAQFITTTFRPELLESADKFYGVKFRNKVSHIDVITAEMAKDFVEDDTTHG
UniProt Q9H668, sequence (Q9H668 whole entry, looked up): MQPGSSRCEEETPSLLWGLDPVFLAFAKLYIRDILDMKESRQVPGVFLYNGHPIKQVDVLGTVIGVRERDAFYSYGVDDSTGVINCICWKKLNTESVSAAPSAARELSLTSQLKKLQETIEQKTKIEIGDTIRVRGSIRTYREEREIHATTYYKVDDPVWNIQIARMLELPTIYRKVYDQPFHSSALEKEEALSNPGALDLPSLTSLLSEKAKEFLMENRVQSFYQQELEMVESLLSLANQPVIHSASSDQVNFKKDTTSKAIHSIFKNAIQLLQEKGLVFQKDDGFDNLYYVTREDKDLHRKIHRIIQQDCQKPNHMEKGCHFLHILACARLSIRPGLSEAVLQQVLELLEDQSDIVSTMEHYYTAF
UniProt Q96H78, sequence (Q96H78 whole entry, looked up): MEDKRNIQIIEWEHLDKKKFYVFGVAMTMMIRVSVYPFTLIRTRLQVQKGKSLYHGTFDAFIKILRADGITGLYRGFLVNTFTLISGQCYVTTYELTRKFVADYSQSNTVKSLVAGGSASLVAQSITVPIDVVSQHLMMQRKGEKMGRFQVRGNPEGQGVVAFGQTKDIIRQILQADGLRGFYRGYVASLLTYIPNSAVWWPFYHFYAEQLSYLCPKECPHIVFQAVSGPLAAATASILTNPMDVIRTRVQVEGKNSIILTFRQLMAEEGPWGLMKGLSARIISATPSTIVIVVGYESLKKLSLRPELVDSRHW

Target	log2 fold change (ibrutinib)	log2 fold change [1]	log2 fold change (ralimetinib)	log2 fold change [2]	log2 fold change [3]	log2 fold change [4]	log2 fold change [5]	log2 fold change [6]	log2 fold change [7]	log2 fold change [8]	log2 fold change (vemurafenib)	log2 fold change [9]	log2 fold change (barasertib)	log2 fold change [10]	log2 fold change (volasertib)	log2 fold change [11]	log2 fold change [12]	log2 fold change [13]	log2 fold change (saracatinib)	log2 fold change (sotrastaurin)
SMG5 (UniProt Q9UPR3)	-0.041	0.048	0.021	-0.032	-0.037	0.071	0.015	-0.117	0.057	0.024	0.009	0.048	0.047	0.029	-0.006	0.068	0.038	-0.004	0.05	-0.024
SPPL2A (UniProt Q8TCT8)	-0.081	0.154	-0.152	-0.219	0.004	–	–	0.138	0.091	-0.008	0.312	0.023	0.077	-0.016	0.011	-0.062	-0.196	0.202	–	-0.029
SSU72 (UniProt Q9NP77)	0.075	0.031	0.026	-0.002	0.038	-0.018	0.025	0.001	0.015	0.03	-0.018	0.001	0.018	-0.064	-0.045	-0.049	-0.325 (active)	0.171	-0.001	0.018
SMC3 (UniProt Q9UQE7)	0.002	-0.001	-0.023	0.003	-0.002	-0.004	0.01	-0.014	0.011	0.01	-0.018	0.004	-0.004	0.008	-0.013	0.003	0.041	-0.018	-0.011	-0.016
TARDBP (UniProt Q13148)	-0.161	0.052	-0.004	-0.076	0.015	0.019	0.068	-0.059	0.01	0.019	0.027	0.016	0.151	0.007	-0.125	0.169	-0.008	-0.069	0.058	-0.032
SYK (UniProt P43405)	-0.09	-0.041	-0.025	-0.103	0.051	-0.055	-0.114	-0.001	0.027	-0.065	0.184	0.065	0.092	–	0.027	-0.123	-0.644 (active)	-0.001	-0.041	0.068
SLC25A44 (UniProt Q96H78)	-0.006	0.002	0.065	-0.322	-0.031	–	-0.017	0.038	-0.118	0.002	0.014	0.015	0.007	0.002	0.06	0.307	0.021	0.17	-0.041	0.062
SMC1B isoform 3 (UniProt Q8NDV3)	0.013	0.017	0.07	-0.029	0.001	-0.012	-0.001	0.021	0.026	-0.005	0.149	0.002	0.003	-0.073	0.024	-0.071	–	–	0.055	-0.02
SORBS3 (UniProt O60504)	-0.005	0.067	0.099	-0.113	-0.035	–	-0.158	0.046	-0.05	-0.114	-0.092	0.067	-0.032	0.034	-0.129	-0.05	-0.025	0.004	0.052	-0.011
SH3BP5L (UniProt Q7L8J4)	0.007	0.013	-0.024	-0.035	0.032	0.009	-0.02	0.021	-0.017	-0.045	0.078	0.02	-0.029	0.011	0.013	-0.011	-0.014	0.072	0.05	0
STN1 (UniProt Q9H668)	0.133	-0.187	0.151	-0.071	-0.056	0.106	–	-0.016	0.051	0.035	0.047	-0.389	0.114	-0.071	-0.068	-0.016	-0.179	0.31	–	-0.025
SZT2 (UniProt Q5T011)	-0.225	-0.102	0.14	-0.07	-0.135	0.076	0.126	–	-0.134	0.105	–	-0.032	0.313	0.293	-0.095	0.006	0.035	0.094	-0.073	–
STK17A (UniProt Q9UEE5)	–	–	–	–	–	0.213	–	–	–	–	–	–	–	–	–	–	0.164	-0.109	–	–
STAU1 isoform 3 (UniProt O95793)	-0.094	–	–	–	0.028	0.012	–	-0.064	–	–	–	–	0.014	–	–	–	-0.166	-0.016	–	0.092
SMC4 (UniProt C9JJ64)	-0.146	–	–	–	–	–	–	–	–	–	–	–	0.152	–	–	–	–	–	–	–
SLC41A1 (UniProt Q8IVJ1)	–	0.007	-0.003	0.112	-0.037	-0.023	–	-0.081	0.09	0.041	–	0.021	–	0.085	-0.084	0.035	0.083	0.06	–	0.082
SHC1 (UniProt P29353)	–	–	–	–	–	–	–	–	–	–	–	–	–	–	–	–	-0.2	-0.114	–	–
SNAP23 isoform 2 (UniProt O00161)	–	-0.045	-0.071	0.095	-0.029	0.306	–	–	0.027	0.028	0.172	0.09	–	0.052	0.003	-0.029	0.123	-0.061	–	–
TAOK2 isoform 2 (UniProt Q9UL54)	–	–	–	–	–	0.034	–	–	–	–	–	–	–	–	–	–	–	–	–	–
SLC40A1 (UniProt Q9NP59)	–	-0.028	-0.037	-0.096	0.042	-0.017	0.049	-0.034	0.041	-0.055	0.01	-0.037	–	0.123	0.037	-0.106	-0.491 (active)	0.067	0	0.026
SRC isoform 2 (UniProt P12931)	–	-0.061	-0.035	0.075	0.052	–	0.07	–	0.042	0	–	0.166	0.133	0.045	-0.039	-0.024	0.184	-0.121	–	–
